Assay outcomes from PubChem BioAssay.
This is a sample that favours compounds with a hit; in the whole collection about 11% have one here.
Pf growth 48h: P. falciparum growth inhibition at 48 hours (one generation). P. falciparum luciferase growth in erythrocytes, 48 h. 310,000 compounds, 5.9% hits. AID 504832. Potency, µM (top dose mostly 28.7 µM), hits mostly inhibitors
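Parasite viability was followed by luminescence of a genomically integrated firefly luciferase. Cultures held 0.1% parasitemia at 2% hematocrit (final), incubated under 5% CO2 at 37 C.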
AMA1 RON2 block: inhibitors of Plasmodium falciparum AMA1-RON2 interaction. Potency, µM (doses to about 58.2 µM), hits mostly inhibitors. 360,000 compounds, 0.2% hits. AlphaScreen AMA1-biotinylated RON2 peptide binding; further: nearly all actives have a fitted effect of over 45% in size
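AMA1 (3D7) with his tag at 25 nM final met compounds first, then biotinylated RON2 peptide at 25 nM; detection used donor plus acceptor beads, 10 µg/mL apiece, read by AlphaScreen after 30 min at room temperature.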
AmpC inh no detg: blocks E. coli AmpC beta-lactamase in detergent-free assay; AmpC nitrocefin hydrolysis, absorbance 480 nm, 0.0001% Triton; Potency, µM (series often up to 57.1 µM), actives largely listed as inhibitors; P00811; 330,000 compounds, 0.52% hits; further: nearly all actives have a fitted effect of over 20% in size
Target sequence (P00811 whole entry, looked up): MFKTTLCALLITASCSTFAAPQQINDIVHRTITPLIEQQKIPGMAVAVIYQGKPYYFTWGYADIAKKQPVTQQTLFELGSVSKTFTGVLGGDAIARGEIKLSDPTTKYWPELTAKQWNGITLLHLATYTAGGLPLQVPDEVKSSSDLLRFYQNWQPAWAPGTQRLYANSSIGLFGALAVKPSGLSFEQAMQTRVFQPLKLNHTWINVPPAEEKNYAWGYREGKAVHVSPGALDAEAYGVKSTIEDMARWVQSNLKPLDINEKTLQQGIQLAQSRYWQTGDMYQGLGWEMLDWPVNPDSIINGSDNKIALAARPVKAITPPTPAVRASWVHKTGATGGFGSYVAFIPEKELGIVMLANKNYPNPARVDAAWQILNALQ
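AmpC (5.3 nM in the dispensed reagent) in 20 mM phosphate pH 7.0 with 0.01% (detergent screen) or 0.0001% Triton X-100 was preincubated with compounds for 15 min at room temperature. Nitrocefin was then added from an 800 uM solution, and hydrolysis was followed at 480 nm.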
AmpC detergent: AmpC beta-lactamase inhibition with detergent present; Potency, µM (doses to about 114 µM), hits mostly inhibitors; P00811; AmpC hydrolysis of nitrocefin, absorbance 480 nm, 0.01% Triton; 370,000 compounds, 0.041% hits; further: nearly all actives have a fitted effect of over 25% in size
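20 mM phosphate pH 7.0 + 0.01% (detergent screen) or 0.0001% Triton X-100; 5.3 nM AmpC reagent; cpd preinc 15 min RT; nitrocefin (800 uM stock) to start; A480 q20 s × 4 min; Activity was normalised to no-enzyme and no-compound control wells.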
HCV inh: inhibitors of hepatitis C virus infection. Huh7.5.1 HCVcc-Cre infection, luciferase reporter, 44 h. Potency, µM (series often up to 41.8 µM), most hits filed as inhibitors. 340,000 compounds, 3.4% hits
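Infectious HCVcc-Cre (~0.5 moi) was added to cells just after compound, with cells seeded 4 h earlier at 1,000 per well. Luciferase activity after 44 h culture reported infection; substrate was incubated 15 min at room temperature before reading.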
Pf growth 96h: P. falciparum growth inhibition at 96 hour, primary screen for plastid delayed-death inhibitors | P. falciparum luciferase reporter growth, 96 h | Potency, µM (series often up to 28.7 µM), most hits filed as inhibitors | 320,000 compounds, 6.9% hits | AID 504834
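Plates of compound plus infected erythrocytes (2% hematocrit, 0.05% parasitemia final) incubate 96 hours, 37 C, 5% CO2. Detection reagent added; reduced luminescence from the parasites' luciferase reporter flags inhibition.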
A number is an active result; [ ] = another dose, or the depositor's remark. The call rests on the fitted dose curve; in most records, active means well fitted curve in the direction sought with a large enough effect; inconclusive means small, poorly fitted or top-dose-only effect, or another doubt; inactive means no such curve, though single readings can be large; an effect the other way counts as inactive or inconclusive.

How did Cc1cccc(N2CCN(C(=O)c3cc4c(=O)n(C)c5ccccc5c4s3)CC2)c1C do in these assays?
AmpC detergent: inactive

How did CCn1c(COc2ccccc2C)nnc1SCC(=O)N1CCC(C)CC1 do in these assays?
Pf growth 48h: inconclusive; AMA1 RON2 block: inactive; AmpC inh no detg: inactive; AmpC detergent: inconclusive; HCV inh: inconclusive; Pf growth 96h: inconclusive

What do the screens show for `COc1ccc(CCNC(=O)CCn2c(=O)c3ccccc3n(CC(=O)Nc3cccc(C)c3)c2=O)cc1OC`?
AmpC detergent: inactive

How did CCCC(O)(CCC)C(=O)NN(C(=O)OC)c1ccccc1 do in these assays?
Pf growth 48h: inactive; AMA1 RON2 block: inactive[11.6 µM]; AmpC inh no detg: inactive; AmpC detergent: inconclusive; HCV inh: inactive; Pf growth 96h: inactive

Results for OC(COc1ccc(Cl)cc1)CN1C2=NCCCN2c2ccccc21 (stereo not drawn) ?
Pf growth 48h: 5.2µM; AMA1 RON2 block: inactive; AmpC inh no detg: inactive; AmpC detergent: inactive; HCV inh: 13µM; Pf growth 96h: inconclusive

What do the screens show for `C/C(CC(=O)Nc1ccc(Cl)c(C(F)(F)F)c1)=N\NC(=O)c1cnccn1`?
Pf growth 48h: inconclusive; AMA1 RON2 block: inactive; AmpC inh no detg: inactive; AmpC detergent: inactive; HCV inh: inconclusive; Pf growth 96h: inactive

Results for O=C1/C(=N/n2cnnc2)c2ccccc2N1Cc1ccccc1 ?
Pf growth 48h: inactive; AmpC inh no detg: inactive; AmpC detergent: inactive; Pf growth 96h: 9.3µM

What do the screens show for `CCC(CO)Nc1ncnc2c1cnn2-c1ccc(Cl)cc1` (stereo not drawn)?
AMA1 RON2 block: inactive; AmpC inh no detg: inactive; AmpC detergent: inactive; HCV inh: inactive; Pf growth 96h: inactive

Results for c1ccc(C2CCCN(Cc3nc(CC4CC4)no3)CC2)cc1 (stereo not drawn) ?
Pf growth 48h: inconclusive; AMA1 RON2 block: inconclusive; AmpC inh no detg: inactive; AmpC detergent: inactive; HCV inh: inactive; Pf growth 96h: inactive

What do the screens show for `CCN1CCN(c2ccc(S(=O)(=O)N3CCOCC3)cc2NC(=O)/C=C/c2ccc(OC)cc2OC)CC1`?
Pf growth 48h: 10µM; AMA1 RON2 block: inactive; AmpC inh no detg: inactive; AmpC detergent: inactive; HCV inh: inactive; Pf growth 96h: inconclusive

What do the screens show for `CCN(CC)CC#CCC(O)(c1ccccc1)c1ccccc1`?
Pf growth 48h: inconclusive; AMA1 RON2 block: inactive; AmpC inh no detg: inactive; AmpC detergent: inactive; HCV inh: inconclusive; Pf growth 96h: inactive

How did COc1ccc(N(C(=O)CSCC(=O)Nc2cc(C)on2)C(C(=O)NC2CCCCC2)c2ccc(O)c(O)c2)cc1 (stereo not drawn) do in these assays?
Pf growth 48h: inactive; AMA1 RON2 block: inactive; AmpC inh no detg: inactive; AmpC detergent: inactive; HCV inh: inactive; Pf growth 96h: 2.6µM

How did O=S(=O)(c1ccccc1)N1N=C(c2ccc(Cl)cc2)CC1c1ccco1 (stereo not drawn) do in these assays?
Pf growth 48h: 10µM; AMA1 RON2 block: inactive; AmpC inh no detg: inactive; AmpC detergent: inconclusive; HCV inh: inconclusive; Pf growth 96h: inconclusive

How did Cc1ccc(/C(C#N)=C\c2cn(C)c3ccccc23)cc1 do in these assays?
Pf growth 48h: inactive; AmpC inh no detg: inactive; AmpC detergent: inactive; HCV inh: 6.3µM

Results for Cc1ccc(C(=O)NN(CCC(=O)NC(C)(C)C)C2=NS(=O)(=O)c3ccccc32)cc1 ?
Pf growth 48h: inactive; AMA1 RON2 block: inactive; AmpC inh no detg: inactive; AmpC detergent: inactive; HCV inh: inactive; Pf growth 96h: 5.9µM

How did CC(C)CCn1c(=S)[nH]c2ncccc2c1=O do in these assays?
Pf growth 48h: inactive; AMA1 RON2 block: inactive; AmpC inh no detg: inactive; AmpC detergent: inactive; HCV inh: inactive; Pf growth 96h: inconclusive

Results for CC1Cc2ccccc2N1C(=O)c1ccnc(C(C)(C)C)c1 (stereo not drawn) ?
Pf growth 48h: 12µM; AMA1 RON2 block: inactive; AmpC inh no detg: inactive; AmpC detergent: inactive; HCV inh: inconclusive; Pf growth 96h: inactive

How did C(=N\Nc1nc2ccccc2[nH]1)/c1c[nH]c2ccccc12 do in these assays?
Pf growth 48h: 0.657µM; AMA1 RON2 block: inactive; AmpC inh no detg: inactive; AmpC detergent: inactive; HCV inh: inconclusive; Pf growth 96h: inactive

Results for CC(=O)NC(c1ccco1)c1cc(Br)c2cccnc2c1O (stereo not drawn) ?
Pf growth 48h: inconclusive; AmpC inh no detg: inactive; AmpC detergent: inactive; Pf growth 96h: inconclusive

Results for Cc1ccc(S(=O)(=O)NCCc2sc3nc(-c4ccccc4)nn3c2C)cc1C ?
AmpC detergent: inactive

Results for COC(=O)c1sccc1S(=O)(=O)N1CCN(c2ccccc2OC)CC1 ?
AmpC detergent: inactive

How did Fc1ccc(-n2c(Cc3ccccc3)nnc2SCc2nc(-c3cccs3)no2)cc1 do in these assays?
Pf growth 48h: 10µM; AMA1 RON2 block: inactive; AmpC inh no detg: inactive; AmpC detergent: inactive; HCV inh: inactive; Pf growth 96h: inactive

Results for COc1ccc2cc(C(=O)N3CCN(Cc4ccc5c(c4)OCO5)CC3)[nH]c2c1 ?
Pf growth 48h: inactive; AMA1 RON2 block: inactive; AmpC inh no detg: inactive; AmpC detergent: inactive; HCV inh: 10µM; Pf growth 96h: 13µM

How did CC12CCC3C(CC=C4CC(O)CCC43C)C1C/C(=C\c1cccc(F)c1)C2=O (stereo not drawn) do in these assays?
Pf growth 48h: inconclusive; AMA1 RON2 block: inactive; AmpC inh no detg: inactive; AmpC detergent: inactive; HCV inh: inactive; Pf growth 96h: 12µM

How did CCOc1ccccc1C(=O)N(Cc1ccc(N(C)C)cc1)CC1CCCO1 (stereo not drawn) do in these assays?
AmpC detergent: inactive

What do the screens show for `CCOc1ccc(Nc2nc3c(S(=O)(=O)c4ccc(CC)cc4)nnn3c3ccc(Cl)cc23)cc1`?
AmpC detergent: inactive

Results for CN(c1ccccc1)c1ccc(/C=N/N2CCOCC2)cc1 ?
Pf growth 48h: inactive; AMA1 RON2 block: 11µM; AmpC inh no detg: inactive; AmpC detergent: inactive; HCV inh: inactive; Pf growth 96h: inactive

How did CCN(CC)Cc1c(O)ccc2c1O/C(=C\C=C\c1ccccc1)C2=O do in these assays?
Pf growth 48h: inconclusive; AMA1 RON2 block: inactive; AmpC inh no detg: inactive; AmpC detergent: inactive; HCV inh: inactive; Pf growth 96h: inconclusive

How did CCCn1c(=S)[nH]c2cc(OC)c(OC)cc2c1=O do in these assays?
Pf growth 48h: inactive; AMA1 RON2 block: inactive; AmpC detergent: inactive; HCV inh: inactive; Pf growth 96h: inactive

Results for CSc1nc2nccc(-c3ccc(Oc4ccccc4)cc3)n2n1 ?
Pf growth 48h: inconclusive; AMA1 RON2 block: inactive; AmpC inh no detg: inactive; AmpC detergent: inactive; HCV inh: 11µM

What do the screens show for `COc1ccc(S(=O)(=O)N2CCN(C(=S)NC3CCCCC3)CC2)cc1`?
Pf growth 48h: 0.93µM; AMA1 RON2 block: inactive; AmpC inh no detg: inactive[2.29 µM]; AmpC detergent: inactive; HCV inh: inactive; Pf growth 96h: inactive

How did Cc1ccc(C(=O)N/C(=C\c2cn(C)c3ccccc23)C(=O)N2CCOCC2)cc1 do in these assays?
Pf growth 48h: inactive; AMA1 RON2 block: inactive; AmpC inh no detg: inactive; AmpC detergent: inactive; HCV inh: inactive; Pf growth 96h: inactive
